GLS inh: glutaminase GLS (human) inhibition. O94925. Potency, µM (series often up to 45.5 µM), for the others: top-dose activity change, negative = inhibition, most hits filed as inhibitors. hit rate 0.21% among 410,000. AID 624170. GLS enzymatic activity, qHTS titration; note: % is set by controls: 0 for no effect and ±100 for the full control effect
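hKGA in 45 mM KH2PO4 (pH 8.2), 0.02% Tween-20 with compound, then 1mM L-Glutamine (stock as added) plus glutamate oxidase/HRP/Amplex red coupling mix. Fluorescence read initially and after 30 min at RT; signal change reflects glutamate formation.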
JMJD2A Tudor inh: JMJD2A Tudor domain (human) inhibition | O75164 | AlphaScreen JMJD2A-Tudor / H3K4me3 peptide binding | Potency, µM (top dose mostly 114 µM), for inactives: top-dose activity change, negative = inhibition, most hits filed as inhibitors | hit rate 4.4% among 390,000; note: % is set by controls: 0 for no effect and ±100 for the full control effect; nearly all actives have a fitted effect of over 50% in size
BAZ2B inh: BAZ2B (human) inhibition | AlphaScreen BAZ2B-H3K14Ac peptide displacement | Potency, µM (titrated, usually from 114 µM), for inactives: at the highest dose activity change, negative = inhibition, actives largely listed as inhibitors | hit rate 4.4% among 360,000; note: % is set by controls: 0 for no effect and ±100 for the full control effect; nearly all actives have a fitted effect of over 60% in size
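AlphaScreen displacement: compounds (up to 110uM) incubated 30 min at room temperature with a preformed 50 nM BAZ2B/50 nM biotinylated H3K14Ac peptide complex in PBS pH 7.4 with Tween-20. Donor and acceptor beads at 10 ug/mL final added, 20 min light-protected before reading.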
G9a inh: G9a (human) methyltransferase inhibition; hit rate 8.8% among 350,000; Potency, µM (series often up to 102 µM), for inactives: at the highest dose activity, negative = inhibition, hits mostly inhibitors; G9a H3K9 monomethylation, AlphaScreen, 2 h; AID 504332; note: % is set by controls: 0 for no effect and ±100 for the full control effect; nearly all actives have a fitted effect of over 75% in size
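G9a (20 nM) was preincubated 15 min with compound, then reacted 2 h at room temperature with 500 nM biotin-H3K9 peptide and 20 µM SAM. Monomethyl-H3K9 detected by AlphaScreen using anti-H3K9me1 antibody.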
HP1b chromo inh: HP1-beta chromodomain-methylated histone interaction inhibition. AlphaScreen HP1-beta / biotin-H3K9me3 peptide binding. Potency, µM (doses to about 114 µM), for inactives: top-dose activity change, negative = inhibition, usual class: inhibitors. hit rate 0.56% among 390,000. AID 540317; note: nearly all actives have a fitted effect of over 70% in size
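Compound inhibition of the preformed complex between 50 nM HP1-beta and 50 nM biotinylated H3K9me3 peptide was read by AlphaScreen. Buffer was PBS pH 7.4 with 0.01% Tween-20. Incubations ran 30 min at room temperature, with 10 ug/mL donor/acceptor beads.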
* hit, by the source's call; ? = inconclusive; . = not tested or not shown; [ ] = another dose, or the depositor's remark. Shown are actives, neighbours in structure and some others; about 10% of the full set was active somewhere. Calls come from the whole dose curve; as a rule, active = well fitted curve in the direction sought with a large enough effect; inconclusive = small, poorly fitted or top-dose-only effect, or another doubt; inactive = no such curve, though single readings can be large; an effect the other way counts as inactive or inconclusive. Potency is the fitted concentration of half-maximal effect.

SMILES | GLS inh | JMJD2A Tudor inh | BAZ2B inh | G9a inh | HP1b chromo inh
O=C(Cc1ccccc1)N/N=C/c1ccccn1 | 2.1% | -17.3% | . | . | 22.1%
Cc1ccc(N2C(=O)CC2(C#N)c2ccc(OCc3ccccc3)cc2)cc1 (stereo unspecified) | 5.8% | -19.8% | -3.4% | 32.6%[59 µM] | 27.1%
Cc1oc(-c2ccc(C(=O)Nc3cccc(C(F)(F)F)c3)cc2)nc1CSc1ccccc1 | -10.6% | -14.1% | -14.6% | -0.8%[59 µM] | 25.7%
O=C1c2ccccc2C(Nc2ccc(F)c(Cl)c2)N1Cc1ccco1 (stereo unspecified) | -2.6% | -29.6% | ? | 44.7µM* | 15.3%
CCOC(=O)C1=C(O)/C(=C\c2ccc(CNS(=O)(=O)c3ccc(Br)cc3)o2)N=C1C | -17.4% | 56.2µM* | -2.8% | ? | -28.2%
O=C(Cc1ccc(F)cc1)N/N=C/c1ccncc1 | 1.0% | 9.1% | 2.8% | 16.1%[59 µM] | 56.7%
CCCC(=O)NC(c1ccccc1OC)c1ccc2cccnc2c1O (stereo unspecified) | -25.8% | 56.2µM* | 25.1µM* | -3.8% | -10.8%
C[C@@H]1CN([C@H](C)CO)S(=O)(=O)c2ccc(C#CCN(C)C)cc2O[C@@H]1CN(C)Cc1ccccc1F | 1.4% | . | . | . | .
COC(=O)c1ccc(NC(=O)CCn2cccc2)cc1 | -4.4% | -25.7% | ? | -14.1%[59 µM] | 4.7%
O=C(c1ccccc1)c1cccc(NC(=O)c2ccc(Br)o2)c1 | -9.0% | -19.4% | -38.8% | 44.7µM* | 5.0%
CCOc1ccc(CCNC(=O)c2cc(C)nc3c2c(C)nn3-c2cccc(F)c2)cc1 | 1.4% | -2.9% | 15.0%[57.1 µM] | -0.7%[59 µM] | 7.8%
CC[C@]1(C(=O)OC)[C@H]2C(=O)N(C)C(=O)[C@H]2[C@H]2CN=C(SCc3ccc(C#N)cc3)N21 | 2.2% | ? | . | . | 29.7%
CCC1Nc2ccccc2-c2nnc(SC)nc2O1 (stereo unspecified) | 13.2% | -9.3% | -30.3% | ? | 24.8%
CCC(C)C(=O)N1CCc2cc(-c3csc(N)n3)ccc21 (stereo unspecified) | 3.4% | -24.9% | ? | ? | -0.2%
Nc1nc(-c2ccc3c(c2)CCCC3)cs1 | 7.5% | ? | 44.7µM* | 17.8µM* | -33.5%
CCCn1c2c(c(=N)c3c1CCC3)CCCC2 | 5.7% | ? | -1.1% | 12.6µM* | 19.1%
COc1ccc(S(=O)(=O)CC(=O)c2cc3cccc(C)c3oc2=O)cc1 | -1.1% | -32.9% | -34.1% | 50.1µM* | 28.3%
CC(C)(C)S(=O)N1Cc2cc(C(=O)N[C@@H]3CCN(Cc4ccccc4)C3)nc(-c3cccc(-c4cc5ccccc5o4)c3)c2[C@@H]1CCO (stereo partly specified) | -2.5% | . | . | . | .
O=P(O)(O)OC[C@@H](O)CO | 0.8% | . | . | . | .
COc1cc(C)c(CN2CCSCC2)cc1C | 5.0% | 31.6µM* | ? | -31.2%[0.501 µM] | -3.1%
Cc1cc(C(=O)Nn2c(-c3ccc(Br)cc3)nc3ccccc3c2=O)ccc1[N+](=O)[O-] | 1.8% | -25.9% | -36.6% | -19.8%[59 µM] | 18.7%
O=S(=O)(c1cccs1)N1CN(CC2CCCO2)c2nc3ccccc3nc21 (stereo unspecified) | 1.0% | -23.9% | -4.8% | ? | 13.0%
CCN(CCc1ccccc1)c1ccc2c(c1)C1CC2CCN1Cc1ccccc1 (stereo unspecified) | 3.2% | . | . | . | .
Cc1ccc2[nH]c(=O)c(C(c3nnnn3CC3CCCO3)N3CCc4ccccc4C3)cc2c1 (stereo unspecified) | -1.8% | -28.4% | ? | 2µM* | 37.0%
COc1ccccc1N(Cc1cc(=O)[nH]c2ccccc12)C(=O)c1ccc([N+](=O)[O-])cc1 | ? | -18.5% | -16.2% | . | -0.9%
SMILES | GLS inh | JMJD2A Tudor inh | BAZ2B inh | G9a inh | HP1b chromo inh
Fc1cc(F)c2ncc3c(-c4ccccc4)nn(-c4cccc(Cl)c4)c3c2c1 | 5.3% | -22.3% | . | -0.9%[59 µM] | 3.7%
Cc1cc(S(=O)(=O)NC(C)c2nnc3ccccn23)ccc1Br (stereo unspecified) | 4.7% | -18.0% | . | . | 12.1%
CC(=O)Nc1nc2n(n1)C(c1ccccc1)C=C(c1ccccc1)N2 (stereo unspecified) | -6.5% | 89.1µM* | 79.4µM* | ? | 40.4%
COc1ccc(OC)c(C(c2nnnn2CC2CCCO2)N2CCN(C)CC2)c1 (stereo unspecified) | 4.4% | -13.7% | 79.4µM* | ? | 17.4%
N/C(=N\OC(=O)/C=C/c1ccccc1Cl)c1ccccn1 | -3.9% | -6.9% | 79.4µM* | -6.6%[59 µM] | 59.7%
CCC(=O)c1ccc(OCC(=O)NCCc2ccccn2)cc1 | -5.5% | -12.3% | 4.1% | 20.1% | 64.9%

Screens deposited in PubChem BioAssay by National Center for Advancing Translational Sciences (NCATS).
